# Measured values: the supplement of paper PMC10849652
# Targets with a hit are over-represented here; the source holds about 7,900 in all. About 0.6% of all pairs of compound and target were hits. Values without a mark were called inactive.
# What was measured:
# Assay in all cases: log2 fold change, soluble protein after heating vs DMSO (PISA); higher = thermal stabilisation; K562 cells, 10 uM, 30 min; active = over 0.2 and 3.5 SD of the protein, either way, in both replicates (recomputed)
# [1] = compound: COC1=CC=C(C=C1)CN2C=CC3=C2C=C(C=C3)C(=O)NO
# Procedure, shortened: (§1)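 K562 cells at 2×10^6 cells/mL were treated for 30 min with 10 μM compound, and aliquots were heated for 3 min over 48°C-58°C before pooling. Extraction used PBS with 0.5% NP-40 at 4°C, and soluble protein was the supernatant after 21,000xg for 90 min, measured by TMTpro 16plex LC-MS/MS with channel sums equalised. Thermal stability values, relative to control samples and from duplicates, are log2 fold changes.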
# [2] = compound: CON(C)C(=O)N1N=C(c2cc(F)ccc2F)S[C@@]1(CCCN)c1ccccc1 [filanesib]
# Procedure, shortened: as §1
# [3] = compound: CO[C@H]1C[C@@H]2CC[C@@H](C)[C@@](O)(O2)C(=O)C(=O)N2CCCC[C@H]2C(=O)O[C@H]([C@H](C)C[C@@H]2CC[C@H](n3cnnn3)[C@H](OC)C2)CC(=O)[C@H](C)/C=C(\C)[C@@H](O)[C@@H](OC)C(=O)[C@H](C)C[C@H](C)/C=C/C=C/C=C/1C [zotarolimus]
# Procedure, shortened: as §1
# [4] = compound: COc1cc(C(=O)O)ccc1NC(=O)[C@@H]1N[C@@H](CC(C)(C)C)[C@](C#N)(c2ccc(Cl)cc2F)[C@H]1c1cccc(Cl)c1F [idasanutlin]
# Procedure, shortened: as §1
# [5] = compound: COc1cc(Nc2ncc3c(n2)-c2ccc(Cl)cc2C(c2c(F)cccc2OC)=NC3)ccc1C(=O)O [alisertib]
# Procedure, shortened: as §1
# [6] = compound: COc1cc2nc(-c3cc(F)ccc3O)nc(N[C@@H]3CNC[C@H]3C(C)(C)O)c2cc1OC
# Procedure, shortened: as §1
# [7] = compound: COc1cc2ncnc(Nc3ccc(F)c(Cl)c3)c2cc1OCCCN1CCOCC1 [gefitinib]
# Procedure, shortened: as §1
# [8] = compound: COc1cccc2cc(-c3nc([C@H]4CC[C@H](C(=O)O)CC4)n4ncnc(N)c34)[nH]c12
# Procedure, shortened: as §1
# [9] = compound: CS(=O)(=O)CCNCc1ccc(-c2ccc3ncnc(Nc4ccc(OCc5cccc(F)c5)c(Cl)c4)c3c2)o1 [lapatinib]
# Procedure, shortened: as §1
# [10] = compound: CS(=O)(=O)N1CCN(Cc2cc3nc(-c4cccc5[nH]ncc45)nc(N4CCOCC4)c3s2)CC1 [pictilisib]
# Procedure, shortened: as §1
# [11] = compound: CS(=O)(=O)c1ccc(-c2cnc(N)c(C(=O)Nc3ccccc3)n2)cc1
# Procedure, shortened: as §1
# [12] = compound: C[C@@H](Oc1cc(-c2cnn(C3CCNCC3)c2)cnc1N)c1c(Cl)ccc(F)c1Cl [crizotinib]
# Procedure, shortened: as §1
# [13] = compound: C[C@@H]1COCCN1C2=NC(=NC(=C2)C3(CC3)S(=O)(=O)C)C4=C5C=CNC5=CC=C4
# Procedure, shortened: as §1
# [14] = compound: C[C@H](C1=CC=C(C=C1)C(=O)NC2=C3C=CNC3=NC=C2)N
# Procedure, shortened: as §1
# [15] = compound: C[C@H](Nc1ncnc2nc[nH]c12)c1cc2cccc(Cl)c2c(=O)n1-c1ccccc1 [duvelisib]
# Procedure, shortened: as §1
# [16] = compound: Cc1cc(Nc2cc(CN3CCOCC3)c3nc(C)c(Cc4ccc(Cl)cc4F)n3n2)n[nH]1 [gandotinib]
# Procedure, shortened: as §1
# [17] = compound: Cc1cc(Nc2cc(N3CCN(C)CC3)nc(Sc3ccc(NC(=O)C4CC4)cc3)n2)n[nH]1 [tozasertib]
# Procedure, shortened: as §1
# [18] = compound: Cc1cc(SCc2sc(-c3ccc(C(F)(F)F)cc3)nc2C)ccc1OCC(=O)O
# Procedure, shortened: as §1
# [19] = compound: Cc1ccc(-n2nc(C(C)(C)C)cc2NC(=O)Nc2ccc(OCCN3CCOCC3)c3ccccc23)cc1 [doramapimod]
# Procedure, shortened: as §1
# [20] = compound: Cc1ccc(C(=O)N(CCCN)[C@@H](c2nc3cc(Cl)ccc3c(=O)n2Cc2ccccc2)C(C)C)cc1 [ispinesib]
# Procedure, shortened: as §1
# UniProt P36915, sequence (P36915 whole entry, looked up): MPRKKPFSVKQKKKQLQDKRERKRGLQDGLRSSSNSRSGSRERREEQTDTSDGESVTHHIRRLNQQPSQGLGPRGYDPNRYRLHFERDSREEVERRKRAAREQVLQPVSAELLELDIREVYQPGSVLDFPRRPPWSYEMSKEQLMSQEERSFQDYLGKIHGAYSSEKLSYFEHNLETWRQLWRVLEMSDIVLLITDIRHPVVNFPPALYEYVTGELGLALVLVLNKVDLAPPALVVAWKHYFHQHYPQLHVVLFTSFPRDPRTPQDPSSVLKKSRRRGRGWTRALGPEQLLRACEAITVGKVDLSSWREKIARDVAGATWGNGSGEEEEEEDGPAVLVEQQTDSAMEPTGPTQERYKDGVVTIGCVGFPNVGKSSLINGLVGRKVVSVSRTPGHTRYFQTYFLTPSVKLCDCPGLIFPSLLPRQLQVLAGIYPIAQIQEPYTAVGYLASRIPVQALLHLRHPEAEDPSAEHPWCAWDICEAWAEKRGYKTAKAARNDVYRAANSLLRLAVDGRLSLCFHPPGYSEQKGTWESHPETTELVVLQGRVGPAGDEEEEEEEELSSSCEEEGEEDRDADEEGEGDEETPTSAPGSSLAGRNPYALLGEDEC
# UniProt Q9H0R8, sequence (Q9H0R8 whole entry, looked up): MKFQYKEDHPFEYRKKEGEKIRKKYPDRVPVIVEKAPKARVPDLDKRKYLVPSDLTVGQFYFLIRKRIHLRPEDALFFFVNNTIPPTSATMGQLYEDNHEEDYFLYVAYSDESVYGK
# UniProt Q86VQ1, sequence (Q86VQ1 whole entry, looked up): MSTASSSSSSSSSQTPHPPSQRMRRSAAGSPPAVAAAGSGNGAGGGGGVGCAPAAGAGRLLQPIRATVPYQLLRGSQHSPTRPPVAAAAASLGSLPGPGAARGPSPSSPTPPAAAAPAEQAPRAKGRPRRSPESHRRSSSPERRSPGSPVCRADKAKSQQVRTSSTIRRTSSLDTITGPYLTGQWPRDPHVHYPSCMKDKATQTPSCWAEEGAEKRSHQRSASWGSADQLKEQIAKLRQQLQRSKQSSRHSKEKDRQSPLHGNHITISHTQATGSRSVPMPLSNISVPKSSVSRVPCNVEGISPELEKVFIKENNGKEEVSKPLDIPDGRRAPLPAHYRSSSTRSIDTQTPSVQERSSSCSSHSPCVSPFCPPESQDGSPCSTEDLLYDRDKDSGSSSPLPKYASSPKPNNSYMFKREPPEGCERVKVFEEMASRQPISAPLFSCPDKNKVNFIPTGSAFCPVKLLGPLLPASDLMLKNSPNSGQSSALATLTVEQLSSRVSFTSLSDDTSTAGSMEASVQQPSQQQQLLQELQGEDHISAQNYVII
# UniProt O14893, sequence (O14893 whole entry, looked up): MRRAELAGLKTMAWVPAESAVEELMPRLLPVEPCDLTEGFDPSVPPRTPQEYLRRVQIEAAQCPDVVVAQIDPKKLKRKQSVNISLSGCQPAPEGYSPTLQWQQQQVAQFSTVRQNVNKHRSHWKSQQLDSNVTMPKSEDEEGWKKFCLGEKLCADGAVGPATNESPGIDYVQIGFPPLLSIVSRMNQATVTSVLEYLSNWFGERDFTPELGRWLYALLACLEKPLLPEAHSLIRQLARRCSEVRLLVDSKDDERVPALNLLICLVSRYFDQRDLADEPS
# UniProt Q13907, sequence (Q13907 whole entry, looked up): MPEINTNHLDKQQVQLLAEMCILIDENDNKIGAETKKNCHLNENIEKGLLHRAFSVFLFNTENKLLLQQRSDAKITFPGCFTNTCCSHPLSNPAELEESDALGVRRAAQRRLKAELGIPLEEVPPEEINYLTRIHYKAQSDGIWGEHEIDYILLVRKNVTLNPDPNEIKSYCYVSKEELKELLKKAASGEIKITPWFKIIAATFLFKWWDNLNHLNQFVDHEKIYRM
# UniProt Q7Z4H3, sequence (Q7Z4H3 whole entry, looked up): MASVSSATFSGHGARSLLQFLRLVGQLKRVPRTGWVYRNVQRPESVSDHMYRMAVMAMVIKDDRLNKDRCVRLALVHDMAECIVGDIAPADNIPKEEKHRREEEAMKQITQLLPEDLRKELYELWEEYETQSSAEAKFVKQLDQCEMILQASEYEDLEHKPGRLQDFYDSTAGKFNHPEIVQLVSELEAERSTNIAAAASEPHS
# UniProt P00390, sequence (P00390 whole entry, looked up): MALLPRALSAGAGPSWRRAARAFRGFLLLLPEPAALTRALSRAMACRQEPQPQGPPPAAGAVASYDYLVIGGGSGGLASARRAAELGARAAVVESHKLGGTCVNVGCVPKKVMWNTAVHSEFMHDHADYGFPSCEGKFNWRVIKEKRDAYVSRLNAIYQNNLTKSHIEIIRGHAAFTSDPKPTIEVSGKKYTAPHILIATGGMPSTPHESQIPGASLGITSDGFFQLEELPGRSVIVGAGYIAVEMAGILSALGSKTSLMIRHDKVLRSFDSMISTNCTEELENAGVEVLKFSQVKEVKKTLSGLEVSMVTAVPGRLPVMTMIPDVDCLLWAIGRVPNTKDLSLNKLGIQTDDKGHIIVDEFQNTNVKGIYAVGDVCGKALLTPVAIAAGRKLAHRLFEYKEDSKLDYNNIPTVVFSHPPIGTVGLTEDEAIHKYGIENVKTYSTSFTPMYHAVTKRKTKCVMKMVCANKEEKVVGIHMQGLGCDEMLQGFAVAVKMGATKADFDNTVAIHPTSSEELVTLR
# UniProt Q9HCG7, sequence (Q9HCG7 whole entry, looked up): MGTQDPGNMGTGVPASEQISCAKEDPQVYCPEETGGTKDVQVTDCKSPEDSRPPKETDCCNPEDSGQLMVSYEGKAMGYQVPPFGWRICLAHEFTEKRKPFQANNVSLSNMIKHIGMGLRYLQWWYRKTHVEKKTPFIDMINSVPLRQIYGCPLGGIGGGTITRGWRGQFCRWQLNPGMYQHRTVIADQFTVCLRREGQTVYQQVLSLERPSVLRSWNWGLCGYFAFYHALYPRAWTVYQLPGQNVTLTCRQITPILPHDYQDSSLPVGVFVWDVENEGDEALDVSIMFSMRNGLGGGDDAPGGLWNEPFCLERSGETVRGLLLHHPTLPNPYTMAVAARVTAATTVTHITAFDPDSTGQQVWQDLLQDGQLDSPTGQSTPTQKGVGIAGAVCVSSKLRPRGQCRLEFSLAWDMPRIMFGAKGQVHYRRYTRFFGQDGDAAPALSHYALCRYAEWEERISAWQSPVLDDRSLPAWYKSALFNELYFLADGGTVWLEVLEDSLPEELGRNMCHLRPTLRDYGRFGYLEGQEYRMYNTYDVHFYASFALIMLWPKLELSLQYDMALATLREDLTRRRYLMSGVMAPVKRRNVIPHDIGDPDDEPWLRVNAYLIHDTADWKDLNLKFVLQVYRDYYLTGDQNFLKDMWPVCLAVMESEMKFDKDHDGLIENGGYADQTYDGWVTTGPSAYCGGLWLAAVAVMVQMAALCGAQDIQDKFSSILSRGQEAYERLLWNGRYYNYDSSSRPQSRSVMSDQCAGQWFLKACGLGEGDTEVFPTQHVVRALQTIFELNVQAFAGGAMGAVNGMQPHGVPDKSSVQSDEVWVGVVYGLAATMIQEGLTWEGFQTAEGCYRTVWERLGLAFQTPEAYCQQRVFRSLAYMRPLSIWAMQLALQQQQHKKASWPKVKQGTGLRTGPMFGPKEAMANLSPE
# UniProt Q9NZC3, sequence (Q9NZC3 whole entry, looked up): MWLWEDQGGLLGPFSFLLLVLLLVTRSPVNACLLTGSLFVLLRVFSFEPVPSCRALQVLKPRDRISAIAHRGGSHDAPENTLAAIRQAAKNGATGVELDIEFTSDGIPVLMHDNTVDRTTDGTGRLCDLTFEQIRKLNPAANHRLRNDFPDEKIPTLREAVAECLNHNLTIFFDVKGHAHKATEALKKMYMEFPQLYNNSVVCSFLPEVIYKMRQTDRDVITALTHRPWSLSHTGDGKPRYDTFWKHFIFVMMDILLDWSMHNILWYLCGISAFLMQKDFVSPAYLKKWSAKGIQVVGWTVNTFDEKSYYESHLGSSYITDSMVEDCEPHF
# UniProt P22570, sequence (P22570 whole entry, looked up): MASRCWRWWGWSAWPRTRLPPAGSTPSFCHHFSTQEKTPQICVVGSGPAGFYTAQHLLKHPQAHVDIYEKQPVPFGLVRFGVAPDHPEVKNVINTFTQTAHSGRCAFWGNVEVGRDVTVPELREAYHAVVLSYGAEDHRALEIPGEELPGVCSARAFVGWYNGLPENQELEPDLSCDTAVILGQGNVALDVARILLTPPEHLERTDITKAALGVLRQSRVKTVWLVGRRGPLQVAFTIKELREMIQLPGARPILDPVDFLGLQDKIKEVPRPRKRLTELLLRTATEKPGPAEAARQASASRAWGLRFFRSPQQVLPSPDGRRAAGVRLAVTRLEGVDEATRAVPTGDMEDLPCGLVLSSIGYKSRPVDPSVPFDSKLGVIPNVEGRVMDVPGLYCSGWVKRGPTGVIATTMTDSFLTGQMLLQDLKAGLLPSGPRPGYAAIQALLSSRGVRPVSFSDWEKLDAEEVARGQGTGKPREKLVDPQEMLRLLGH
# UniProt Q9Y680, sequence (Q9Y680 whole entry, looked up): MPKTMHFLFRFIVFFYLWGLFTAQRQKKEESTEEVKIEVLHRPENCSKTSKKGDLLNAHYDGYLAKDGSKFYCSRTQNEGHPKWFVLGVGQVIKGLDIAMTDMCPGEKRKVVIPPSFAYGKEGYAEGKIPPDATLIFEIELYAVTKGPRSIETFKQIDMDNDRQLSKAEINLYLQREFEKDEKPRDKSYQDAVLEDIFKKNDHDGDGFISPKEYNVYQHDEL
# UniProt P60520, sequence (P60520 whole entry, looked up): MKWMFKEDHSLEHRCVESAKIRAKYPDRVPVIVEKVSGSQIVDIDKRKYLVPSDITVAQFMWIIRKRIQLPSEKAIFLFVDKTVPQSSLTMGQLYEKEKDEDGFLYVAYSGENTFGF
# UniProt P09105, sequence (P09105 whole entry, looked up): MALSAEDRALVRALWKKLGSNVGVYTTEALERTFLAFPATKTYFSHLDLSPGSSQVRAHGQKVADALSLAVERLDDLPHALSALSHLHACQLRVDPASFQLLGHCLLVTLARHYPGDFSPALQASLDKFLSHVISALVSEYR
Target,log2 fold change [1],log2 fold change [2],log2 fold change [3],log2 fold change [4],log2 fold change [5],log2 fold change [6],log2 fold change [7],log2 fold change [8],log2 fold change [9],log2 fold change [10],log2 fold change [11],log2 fold change [12],log2 fold change [13],log2 fold change [14],log2 fold change [15],log2 fold change [16],log2 fold change [17],log2 fold change [18],log2 fold change [19],log2 fold change [20]
GNL1 (UniProt P36915),0.047,-0.066,0.049,-0.056,-0.107,0.039,0.031,0.061,0.011,0.04,0.051,-0.014,0.162,-0.011,0.013,0.028,-0.014,0.052,-0.019,0.087
GOLGB1 isoform 2 (UniProt Q14789),-0.16,0.337 (active),-0.04,0.066,-0.069,0.072,-0.02,-0.051,0.046,0.066,-0.135,-0.012,-0.314 (active),0.19,0.004,-0.031,0.211,-0.025,0.056,0.012
FKBP7 (UniProt Q9Y680),-0.152,-0.036,-0.029,0.047,-0.063,0.047,0.086,0.003,-0.065,-0.007,0.052,0.094,0.003,0.114,-0.043,0.114,-0.054,0.005,-0.023,0.044
GABARAPL2 (UniProt P60520),0.185,-0.01,-0.036,-0.072,0.016,0.033,-0.014,0,-0.006,-0.059,0.081,-0.178,0.036,0.006,0.053,0.039,0.031,0.005,-0.073,-0.151
GLCCI1 (UniProt Q86VQ1),0.009,0.052,0.067,0.11,-0.025,-0.096,0.109,0.083,-0.02,-0.039,-0.008,0.045,0.024,0.026,0.023,0.079,0.009,0.044,-0.032,0.239
GBA2 (UniProt Q9HCG7),-0.064,0.117,0.087,-0.042,0.067,0.049,0.084,-0.062,0.011,,0.091,0.094,0.051,0.004,0.041,,-0.053,0.067,0.056,
HDDC2 (UniProt Q7Z4H3),-0.098,-0.037,0.049,-0.068,0.04,-0.05,-0.022,0.068,0.037,0.064,0.044,-0.058,0.106,-0.103,0.04,0.032,0.026,0.024,0.031,0.228
FDXR isoform 7 (UniProt P22570),-0.005,-0.122,0.021,-0.179,-0.019,0.06,0.048,0.074,-0.057,0.201,0.038,-0.036,0.117,-0.01,0.11,-0.064,-0.105,0.023,-0.013,-0.138
GGA2 (UniProt Q9UJY4),0.012,-0.09,0.069,-0.017,-0.067,0.181,-0.004,0.112,-0.027,,0.038,-0.089,0.032,0.036,0.053,,-0.025,0.015,0.009,-0.177
GDE1 (UniProt Q9NZC3),0.046,-0.102,0.043,-0.064,-0.176,0.012,0.008,0.01,-0.011,,0.033,0.063,0.077,-0.087,-0.014,,0.077,-0.067,0.074,0.051
GEMIN2 (UniProt O14893),-0.099,0.132,-0.093,0.034,-0.017,-0.045,0.032,-0.029,0.034,0.016,0.032,-0.043,0.001,0.061,-0.129,0.02,,-0.013,0.029,-0.149
GABARAPL1 isoform 2 (UniProt Q9H0R8),0.053,-0.054,0.024,-0.112,0.024,0.007,0.021,-0.01,-0.026,0.115,0.105,-0.344 (active),0.048,-0.045,0.057,0.078,-0.008,0.026,-0.034,-0.315 (active)
GLYR1 (UniProt Q49A26),-0.024,0.125,-0.04,0,0.071,-0.092,0.113,-0.07,0.169,-0.228,0.033,0.008,-0.125,0.075,-0.179,0.016,-0.18,-0.06,0.117,-0.132
IDI1 isoform 2 (UniProt Q13907),-0.314 (active),0.026,0.033,-0.006,-0.003,0.007,0.024,0.039,-0.014,0.089,0.052,0.093,0.062,-0.018,0.069,0.014,0.057,-0.028,-0.063,0.045
GSR (UniProt P00390),0.023,-0.065,-0.039,-0.049,-0.032,0.015,-0.016,0.043,-0.057,0.036,0.009,0.046,0.029,-0.085,0.014,0.002,-0.011,-0.02,-0.047,-0.003
HBQ1 (UniProt P09105),-0.034,-0.027,0.051,-0.023,-0.115,-0.05,0.033,0.091,0.001,-0.012,-0.017,0.037,0.065,-0.148,0.129,-0.002,0.015,-0.023,-0.003,0.092
